Assay outcomes from PubChem.
A selection follows.
aSyn 5UTR act: Activators via SNCA 5'UTR binding, MLPCN. activity score, % (tested at 7.5 µM), hits read low. actives 7.1% (n = 300,000). alpha-synuclein 5'UTR reporter, activators screen; in the data active = activity score below about -60%
* = called active by the depositor; ! = a repeat was not active.

SMILES	aSyn 5UTR act
O=C(Nc1ccc(N2CCN(C(=O)c3ccc(Cl)cc3)CC2)cc1)c1ccc([N+](=O)[O-])o1	119.6
CCOC(=O)c1cnc(SCC(C)C)nc1N	-103.7*
O=C(c1cccs1)N1CCN(c2ncc(C(F)(F)F)cc2Cl)CC1	-70.8*
CCCn1c(N)c(Sc2ccc(C)cc2)c(=O)n(CCC)c1=O	-78.7*
COc1ccc(Nc2nc(N3CCCC3)nc3ccccc23)c(OC)c1	-80.8*
Cc1ccc(Cn2ccc(NC(=O)c3nn(C)cc3Cl)n2)cc1	-112.4*
Cc1ccccc1-c1nc2cc(NC(=O)C3CC3)ccc2o1	-150.0*
Cc1ccc2c(Cl)c(C(=O)Nc3cc(C)on3)sc2c1	-121.7*
COc1ccc(-c2noc(-c3ccco3)n2)cc1OC	-110.3*
Nc1nc2ccc(NC(=O)c3ccco3)cc2s1	-116.0*
O=C(Nc1ccc2c(c1)OCCO2)C1CC(c2ccccc2Cl)=NO1 (stereo not drawn)	-124.4*
O=C1S/C(=C\C=C\c2ccco2)C(=O)N1c1ccc(O)cc1	-244.9*
Clc1ccc(-c2cn3nc4c(nc3n2)CCCC4)cc1	88.2
COc1ccccc1C(=O)Nc1cccc(NC(=O)c2ccccc2OC)n1	-112.3*
COc1ccc(-c2cc(COc3ccccc3)on2)cc1	-132.0*
CCCCN(CCCC)C(=S)N/N=C/c1c(C)[nH]n(-c2ccccc2)c1=O	92.8
CC(=O)c1cccc(NC(=O)CSCc2ccccc2)c1	-99.6*
CCC(=O)Nc1nc(C)c(-c2csc(Nc3ccccn3)n2)s1	-122.0*
O=C(COC(=O)c1ccccc1Br)NCCC1=CCCCC1	-64.4*
CC1(C)Cc2c(sc(NC(=O)c3ccco3)c2C#N)CO1	-100.3*
O=C(c1ccc2nc(Cc3ccccc3F)oc2c1)N1CCCC1	-150.4*
NC(=O)c1sc2nc3c(c(-c4ccc(Cl)cc4)c2c1N)CCCC3	66.4
Cc1ccnc(Sc2ccc([N+](=O)[O-])cn2)n1	-72.3*
COc1cc2nc(Nc3ccc(C)c(Cl)c3)nc(N)c2cc1OC	98.5
CCOC(=O)c1cccc(OS(=O)(=O)Cc2ccccc2)c1	-63.2*
SMILES	aSyn 5UTR act
CCCc1cc(C(=O)Nc2cc(Br)ccc2O)no1	-144.8*
Cc1ccc(Cn2ccc(=O)c(Cc3c(Cl)cccc3Cl)c2C)cc1	51.0
O=C(Nc1nnc(Cc2ccccc2)s1)c1cccs1	-127.7*
Cn1cnnc1SCC(=O)c1ccc2c(c1)CCCC2	-71.2*
COc1ccc(C2=Nn3c(nnc3-c3ccco3)SC2)cc1OC	79.0
COC(=O)N1CCc2c(sc(NC(=O)C3=COCCO3)c2C#N)C1	-125.6*
Nc1c(-c2cccc(Cl)c2)cnc2c(-c3ccccc3)cnn12	-243.3*
CCC(=O)NCCc1nc2cc(NC(=O)c3ccc(OC)cc3)ccc2n1C	-119.2*
O=C(Nc1ccc(-c2nc3cccnc3s2)cc1)c1ccc(Cl)nc1	-150.9*
O=C(CN1C(=O)NC2(CCCCCC2)C1=O)c1ccc2c(c1)OCCO2	-154.3*
CC(C)CNC(=O)c1cc(-c2ccc3c(c2)OCO3)on1	-100.2*
CN(C)c1nc(F)c(F)c(S(=O)(=O)c2ccccc2)c1F	-93.9*
CCCC(=O)Nc1ccc(-c2nc3ncccc3o2)cc1	-181.2*
Cn1ccs/c1=N\C(=O)Nc1cccc(C(F)(F)F)c1	-109.2*
COc1ccc(NC(=O)Nc2cc(C)ccc2F)cc1	-163.7*
O=C1CCC/C(=N\NC(=O)c2ccc(COc3ccccc3-c3ccccc3)cc2)C1	-71.2*
Cc1occc1C(=O)Nc1cc(C(C)(C)C)on1	-101.4*
COc1ccccc1NC(=O)CSc1nnc(-c2ccccc2)o1	-89.9*
CCOc1cccc(C(=O)NC(=S)Nc2ccc3c(c2)OCCO3)c1	-87.3*
CCOc1ccc(OCc2cccc(C(=O)Nc3ccc(CN4CCCCC4)cc3)c2)cc1	61.3
O=C(Nc1ccc([N+](=O)[O-])cc1)C(=O)Nc1cccc(C(=O)O)c1	101.6
O=C(Nc1nc(-c2ccccc2)cs1)C1CCCO1 (stereo not drawn)	-65.7*
COc1ccc(/C=C/C(=O)Nc2nonc2NC(C)=O)cc1	-155.4*
O=C(COC(=O)/C=C/c1cccs1)Nc1nc(-c2cccc(Br)c2)cs1	-79.3*
Cc1csc(NC(=O)Nc2cccc(Cl)c2)n1	-202.7*
SMILES	aSyn 5UTR act
O=C(Nc1ccc(Br)cn1)c1ccc(Br)s1	-198.5*
O=C(CSc1nnc(-c2ccccc2Cl)o1)Nc1ccc2c(c1)OCCO2	-137.0*
CCCOc1ccc(-c2c(=O)n(OCC(=O)OCC)c3ccccc3[n+]2[O-])cc1	-87.6*
Cc1nn(-c2ccccn2)c2c1-c1nc(N)ncc1CC2	-101.1*
Cc1ccc(OC(=O)NC2CCS(=O)(=O)C2)cc1C (stereo not drawn)	-122.3*
O=C(Nc1ccc2cn[nH]c2c1)c1ccc(Cl)c(S(=O)(=O)N2CCOCC2)c1	-199.7*
COc1ccc(C#Cc2ccc3c(c2)c(=O)c2ccccc2n3C)cc1	-124.6*
Cc1ccc2nc(-c3ccc(NC(=O)CN4CCN(C(=O)c5ccco5)CC4)cc3)sc2c1	-176.9*
O=c1c2ccccc2ncn1-c1ccc(Cl)cc1	-103.0*!
CCS(=O)(=O)N1Cc2ccccc2CC1C(=O)Nc1cccc(OC)c1 (stereo not drawn)	-87.4*
Oc1ccc2ccccc2c1CNc1cnc2ccccc2c1	-97.2*
CC(C)Oc1ccc(C(=O)Nc2ccc(C(F)(F)F)n(C)c2=O)cc1	-82.0*
CC(C)(C)NC(=O)C(c1ccncc1)N(Cc1ccco1)C(=O)c1ccc(-c2ccccc2)[nH]1 (stereo not drawn)	-82.8*
CC(=O)Nc1ccc(SCC(=O)c2cc(C)n(C)c2C)cc1	-68.9*
COc1ccc(/C=N\n2nnc3ccccc32)cc1	72.9
O=C(/C=C/c1ccccc1Cl)Nc1ccncc1	-345.6*
CC(C)c1nnc(NC(=O)c2cc3ccccc3o2)s1	-135.1*
CC1=NN(c2ccccc2)C(=O)C1N=Nc1ccccc1 (stereo not drawn)	-222.4*
Cc1ccccc1OCc1nc(-c2ccccc2)no1	-178.5*
COc1ccc(C2C(C(=O)c3cccs3)=C(O)C(=O)N2c2nncs2)cc1 (stereo not drawn)	-108.0*
O=C(NC(=S)Nc1ccc2oc(-c3cccnc3)nc2c1)c1cccc(Cl)c1	-115.0*
Cc1cnn(-c2cc(N/N=C/c3ccc(F)cc3)ncn2)c1	-85.9*
COc1ccc2nc(NC(=O)c3ccc(NS(=O)(=O)c4cccs4)cc3)sc2c1	-66.9*
CCc1ccc(NC(=O)c2onc(C)c2Cl)cc1	-181.9*
NC(=Nc1ccccc1)NC(=O)c1nc(Cl)c(N)nc1N	-125.9*
SMILES	aSyn 5UTR act
COc1ccc(-c2c(C#N)c(N)nc(Sc3ccc(Cl)cc3)c2C#N)cc1	57.5
Cc1c(O)c(=O)ccn1Cc1ccccc1	68.1
O=Cc1c(-c2ccc(Cl)cc2)oc2ccc(O)cc12	-118.2*
CCNc1oc(-c2cccc3ccccc23)nc1C#N	-88.1*
CCC(CC)NC(=O)c1cc2c(C)nn(Cc3ccccc3Cl)c2s1	70.5
Cc1ccc(Cn2cccc(-c3nc4ccccc4s3)c2=O)cc1	-194.1*
Cc1cccc(OCC(=O)O/N=C(\N)c2ccccn2)c1C	-172.3*
c1ccc(COc2ccc(OCCn3cncn3)cc2)cc1	-110.0*
COc1ccc(CNC(=O)C2COc3ccccc3O2)c(OC)c1 (stereo not drawn)	-75.5*
Cc1ccc(NC(=O)Nc2ccc3c(c2)OCO3)nc1	-193.1*
Cc1cc(C(=O)COC(=O)c2ccc(O)cc2)c(C)n1-c1ccccc1F	-78.2*
COc1ccccc1N1CCN(c2ccc(-c3ccccc3)nn2)CC1	79.0
N/C(=N\OC(=O)c1cccc(F)c1)c1cccc([N+](=O)[O-])c1	-104.3*
CC(=O)c1sc(NC(=O)C2COc3ccccc3O2)nc1C (stereo not drawn)	61.8
CC(C)(C)C(=O)NC(=S)Nc1sc2c(c1C(N)=O)CCC2	-87.8*
COc1ccc(C(=O)/C=C/c2ccccc2)c(OC)c1	-276.6*
CCOC(=O)c1ccc2ncc(-c3ccccc3)nc2c1	-160.0*
